# PubChem BioAssay
# Legend:
# [1] = system: Human papillomavirus type 1a protein E7 (residues 44-93); assay: HPV1a E7 fragment binders on microarrays, primary screen, biochemical, small-molecule microarray, residues 44-93, 635 nm fluorescence (AID 1108); settings: small-molecule microarray binding, fluorescence 635 nm; higher = more signal;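 note: E7 fragment applied at 1 µg/mL in TBST for 1 h at 4 C; score combines spot fluorescence with its signal to noise ratio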
# [2] = modulators of HCV replicon luciferase signal, primary screen, HCV replication inhibitor project, Huh7 cells, luciferase reporter (AID 1109); settings: 48 h, higher = more signal;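 note: huh7 hepatoma cells harbouring a luciferase neomycin HCV replicon reporter; luciferase luminescence as measure of HCV replicon replication; test concentration not given here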
# [3] = target: Left-right determination factor 2 (Homo sapiens) (UniProt O00292); assay: LEFTY2 binders on small-molecule microarrays, primary screen, biochemical, small-molecule microarray, 635 nm fluorescence scan (AID 1110); settings: LEFTY2 binding, higher = more signal
# [4] = target: Calmodulin-1 (Homo sapiens) (UniProt P0DP23); assay: CALM1 binders on microarrays, EGTA buffer, profiling panel, biochemical, small-molecule microarray, Cy5-labelled CALM1 (AID 1111); settings: Cy5-CALM1 binding fluorescence, higher = more signal;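 note: labelled calmodulin applied in Tris saline Tween buffer holding calcium plus EGTA and DTT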
# [5] = target: Calmodulin-1 (Homo sapiens) (UniProt P0DP23); assay: calcium-bound CALM1 binders on microarrays, profiling panel, artefact control for SMM control-protein annotation, biochemical, small-molecule microarray, Cy5-labelled CALM1, plus calcium (AID 1112); settings: Cy5-CALM1 binding fluorescence, higher = more signal;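 note: score merges spot fluorescence with signal to noise from triplicate slides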
# [6] = small-molecule microarray binders of probe aWnt5a, primary screen, biochemical, biotinylated probe, 635/667 nm fluorescence (AID 1113); settings: higher = more signal;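 note: score merges 667 nm fluorescence intensity with signal-to-noise per printed feature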
# [7] = small-molecule microarray binders of probe aShh, primary screen, biochemical, biotinylated probe, 635/667 nm fluorescence (AID 1114); settings: higher = more signal;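 note: probe is biotin-labelled aShh protein from a stem cell growth factor screen; measures binding of labelled protein to compounds printed on the slide; score merges feature fluorescence at 667 nm with signal-to-noise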
# [8] = small-molecule microarray binders of probe aNog, primary screen, biochemical, biotinylated probe, 635/667 nm fluorescence (AID 1115); settings: higher = more signal;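 note: probe is biotinylated aNog protein used at 0.15 µg/mL for 1 h at 4 C; z-score combines 667 nm fluorescence of each spot with its signal to noise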
# [9] = target: Torsin-1A-interacting protein 1 (Homo sapiens) (UniProt Q5JTV8); assay: LAP1 binders from COS7 cell lysate, primary screen, small-molecule microarray, 635/667 nm fluorescence (AID 1116); settings: COS7-hLAP1 lysate binding, 635 nm fluorescence, higher = more signal
# [10] = target: Alpha-bungarotoxin (Bungarus multicinctus) (UniProt P60615); assay: alpha-bungarotoxin binders on microarray, profiling panel, artefact control for SMM control protein annotation, biochemical, small-molecule microarray, Alexa647 label, 635/667 nm fluorescence (AID 1117); settings: alpha-BTX-A647 binding fluorescence, higher = more signal
# Alpha-bungarotoxin (Bungarus multicinctus), sequence (P60615 whole entry, looked up): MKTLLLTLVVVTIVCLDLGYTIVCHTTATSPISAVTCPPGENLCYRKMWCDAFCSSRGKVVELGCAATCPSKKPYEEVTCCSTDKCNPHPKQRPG
# Left-right determination factor 2 (Homo sapiens), sequence (O00292 whole entry, looked up): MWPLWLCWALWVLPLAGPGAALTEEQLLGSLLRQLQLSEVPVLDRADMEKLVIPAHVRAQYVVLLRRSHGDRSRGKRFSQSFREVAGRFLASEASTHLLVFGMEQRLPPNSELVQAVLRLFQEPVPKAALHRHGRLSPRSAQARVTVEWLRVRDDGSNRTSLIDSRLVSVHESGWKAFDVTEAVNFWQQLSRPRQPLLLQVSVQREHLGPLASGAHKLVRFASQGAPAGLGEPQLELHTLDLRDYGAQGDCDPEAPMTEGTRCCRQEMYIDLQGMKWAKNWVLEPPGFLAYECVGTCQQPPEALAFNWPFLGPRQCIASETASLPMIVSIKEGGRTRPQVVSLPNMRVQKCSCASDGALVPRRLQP
# Torsin-1A-interacting protein 1 (Homo sapiens), sequence (Q5JTV8 whole entry, looked up): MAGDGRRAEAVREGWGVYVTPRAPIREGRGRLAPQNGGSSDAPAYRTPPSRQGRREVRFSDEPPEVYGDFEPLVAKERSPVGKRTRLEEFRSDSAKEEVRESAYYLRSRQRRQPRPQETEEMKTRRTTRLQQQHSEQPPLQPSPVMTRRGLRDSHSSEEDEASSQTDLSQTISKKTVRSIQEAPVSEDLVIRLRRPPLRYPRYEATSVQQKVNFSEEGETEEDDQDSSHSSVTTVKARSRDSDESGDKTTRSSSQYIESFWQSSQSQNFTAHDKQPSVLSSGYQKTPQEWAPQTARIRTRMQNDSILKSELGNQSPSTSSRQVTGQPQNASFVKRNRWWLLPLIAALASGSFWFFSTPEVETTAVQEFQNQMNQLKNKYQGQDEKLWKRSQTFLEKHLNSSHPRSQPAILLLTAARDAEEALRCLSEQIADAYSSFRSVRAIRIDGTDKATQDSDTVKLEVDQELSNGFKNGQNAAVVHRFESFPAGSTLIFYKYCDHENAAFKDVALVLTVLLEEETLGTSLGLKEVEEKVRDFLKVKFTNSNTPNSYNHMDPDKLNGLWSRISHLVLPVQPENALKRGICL
SMILES,composite z-score [1],z-score [2],composite z-score [3],composite z-score [4],composite z-score [5],composite z-score [6],composite z-score [7],composite z-score [8],composite z-score [9],composite z-score [10]
CCOC(=O)[C@H]1C/C=C/C[C@H](C(=O)OCC)C(=O)O[C@H]2[C@@H](OC)O[C@H](CO)[C@@H](OC(=O)c3ccc(Br)cc3)[C@@H]2OC1=O,0.215,-2.74,0.466,0.389,0.502,-0.0704,0.134,0.0795,0.863,0.369
C[N+](C)(C)CCCC[C@@H]1NC(=O)[C@H]2C[C@@H](C(=O)NCCCCCCNC(=O)CS)[C@@H](c3ccc(O)cc3)N2C1=O,-1.07,-0.237,-1.4,-0.493,0.55,-0.178,-0.138,-0.0604,1.51,0.539
[N-]=[N+]=NCc1ccccc1C[C@@]1(C(=O)NCC(O)CO)N=C(c2ccc(OCCCO)cc2)O[C@@H]1c1ccccc1 (stereo not given in full),1.03,-1.41,-1.38,0.899,1.25,-0.0285,0.156,0.723,1.01,0.183
Cc1ccc(S[C@]2(C(=O)O)CC(=O)N(Cc3ccccc3C(F)(F)F)[C@@H]2c2ccc(CO)cc2I)cc1,0.4,-1.26,-1.66,-0.633,-0.711,-0.12,-0.315,-0.322,-0.327,-0.247
C=CC[C@]1(C(=O)N2CCOCC2)N=C(c2ccc(OCCCO)cc2)O[C@H]1c1ccccc1N=[N+]=[N-],1.47,-1.43,0.258,1.47,0.667,0.0839,0.308,1.76,1.9,0.92
[N-]=[N+]=NCc1ccccc1[C@H]1OC(c2ccc(OCCCO)cc2)=N[C@@]1(Cc1ccccc1)C(=O)N1CCCCC1,1.37,-2.55,0.198,1.23,0.0298,0.195,-0.0243,-0.768,0.249,1.43
CC(c1ccccc1)C(O)C1C=CC2C(=O)N(c3ccccc3)C(=O)C2N1Nc1ccccc1 (stereo not given),1.5,-2.44,-0.0093,1.5,0.993,-0.0758,-0.0702,1.44,1.11,1.98
NC(=O)N1C(=O)C2C(C1=O)C1C=C(CCCO)C2C(C2CC2)N1Cc1cc2c(cc1Br)OCO2 (stereo not given),-0.443,-0.264,-0.549,0.0653,0.357,-0.12,0.0278,-0.0065,-0.111,0.515
COc1ccccc1CN1C(=O)c2ccccc2[C@@]2(Cc3ccccc3N(CCCN(C)C)C2=O)[C@@H]1c1ccc(CO)cc1,-0.0362,-1.86,0.524,-0.0574,-0.688,-0.165,-0.282,-0.273,0.0163,-0.94
CCOC(=O)C1=CC[C@H]2C(=O)N(c3ccccc3)C(=O)[C@@H]12,1.51,-1.36,0.791,0.802,-0.513,0.027,-0.0793,1.15,1.14,0.203
COc1ccc([Si](C)(C)[C@@H]2[C@@H](CCn3cc(CCO)nn3)O[C@]3(C(=O)N(Cc4cccc(N5C(=O)c6cccc7cccc5c67)c4)c4ccccc43)[C@H]2C)cc1,1.37,-5.22,-0.0227,0.911,0.506,-0.0256,-0.0192,0.406,0.868,0.664
O=C1NC(=O)C2C1C=CC(C(O)c1ccc(I)cc1)N2Nc1ccc(Cl)cc1Cl (stereo not given),1.36,-0.644,-0.562,1.84,0.99,-0.0236,-0.0056,1.66,1.05,1.1
CCN(CC)c1ccc(N2CC=CC34O[C@@H]5C=CCOC(=O)[C@@H]5[C@H]3C(=O)N(CCCCCCO)[C@@H]4C2=O)cc1 (stereo not given in full),1.01,-1.4,-0.699,-0.333,0.48,-0.152,-0.0035,-0.248,2.01,-0.226
COC(=O)c1c2oc(c1C(=O)OC)C(=O)N[C@@H](C(C)C)Cn1cc(nn1)C1(CCCCC1)NC(=O)N[C@H](CO)CC2,0.218,1.48,-0.05,-0.346,-0.403,-0.0269,-0.0769,0.621,0.764,-0.216
CC(C)[C@@H](C(=O)O)n1cc(C2(O)CCCCC2)nn1,0.875,-0.465,0.21,0.539,0.0141,-0.201,-0.0738,-0.0809,0.563,0.184
CCOC(=O)C[C@H]1[C@H](OC(=O)c2ccc(-c3ccccc3)cc2)[C@@H](NC(=O)c2ccccc2)c2cc(OCCCO)ccc2N1C(=O)Cc1ccc(OC)cc1,-0.149,-1.41,0.199,0.594,0.534,-0.1,-0.147,-0.18,0.328,0.281
COCCOC(=O)N1C(=O)[C@@]2(c3cc(C#CC4=CCCCC4)ccc31)[C@H](C(N)=O)[C@H]1C(=O)O[C@H](c3ccccc3)[C@H](c3ccccc3)N1[C@@H]2c1ccc(O)cc1,1.13,-1.76,0.959,1.16,-0.308,-0.107,-0.0362,-0.0956,0.923,1.51
C#CCOc1ccc(C[C@@H](C(=O)OC)N(CC#C)[C@@H](/C=C/C2CC2)[C@H](O)Cc2ccccc2)cc1,-0.802,-2.06,-0.336,-1.1,-1.69,-0.2,-0.221,-0.337,0.255,-0.335
O=C1OCCC=C[C@H]2OC34C=CCN(c5ccc(Cl)cc5)C(=O)[C@H]3N(CCCO)C(=O)[C@@H]4C12 (stereo not given in full),-0.726,-1.04,-0.131,0.0745,0.168,-0.182,-0.186,0,-0.421,0.275
C=C(/C(=C/C[C@H](OC(C)=O)c1ccc(OCCO)cc1)c1cc(C(=O)OC)ccc1OC)C(C)C,1.16,-1.19,0.323,1.17,0.116,-0.0721,-0.2,0.775,1.2,0.179
CCCC[C@@H]1C[C@H]1[C@@H](NC(=O)c1cccnc1)c1ccc(Cl)cc1,-1.05,-2.14,-2.99,0.867,1.69,-0.191,-0.509,0.526,-0.553,-1.36
[N-]=[N+]=Nc1ccccc1C[C@@]1(C(=O)N2CCCCC2)N=C(c2ccc(OCCCO)cc2)O[C@@H]1c1ccccc1,-0.108,-1.2,0.0334,1.83,0.914,-0.0459,-0.0904,1.79,1.52,1.07
O[C@@H](Cc1ccccc1)[C@@H](/C=C/C1CC1)NCc1cccc(Cl)c1,-0.597,-4.47,-1.4,-0.863,-0.133,-0.197,-0.206,-0.402,-0.737,-0.801
Cc1ccc(S[C@]2(C(=O)O)CC(=O)N(C(C)C)[C@@H]2c2ccc(CO)cc2)cc1,0.253,-0.625,-0.193,-0.0058,-0.529,-0.12,0.216,-0.294,1.42,0.644
COC(=O)C(CC#Cc1ccc2c(c1)[C@]1(C(=O)N2)[C@H](c2ccc(O)cc2)N2[C@H](c3ccccc3)[C@H](c3ccccc3)OC(=O)[C@H]2[C@@H]1C(=O)N1CCN(c2ncccn2)CC1)C(=O)OC,0.584,-0.305,-0.0195,1.1,-0.0671,-0.0748,-0.0143,0.36,0.683,2.4
